Experimental findings from PubChem BioAssay (NCI) are described below.

Common to all, as to assay: NCI-60 one-dose screen, 48 h (100 = growth as untreated, 0 = no growth, -100 = all killed)
In one assay the test system is SR leukemia. The note with it: 10 µM unless noted.
In a further assay the test system is RPMI-8226 leukemia. The note with it: 10 µM unless noted.
Another assay deals with OVCAR-4 ovarian. Conditions: 10 µM unless noted.
A further assay deals with SK-OV-3 ovarian. The note with it: 10 µM unless noted.
A further assay concerns IGROV1 ovarian. The note with it: 10 µM unless noted.
A further assay has as its system OVCAR-3 ovarian. The note with it: 10 µM unless noted.
For the next assay, the system named is NCI/ADR-RES ovarian. Conditions: 10 µM unless noted.
The next assay deals with BT-549 breast. Conditions: 10 µM unless noted.
Another assay deals with MDA-MB-435 melanoma. Conditions: 10 µM unless noted.
Another assay deals with SW-620 colon. The note with it: 10 µM unless noted.
A further assay has as its system MCF7 breast. The note with it: 10 µM unless noted.
The next assay deals with HCT-116 colon. The note with it: 10 µM unless noted.
For the next assay, the system named is KM12 colon. The note with it: 10 µM unless noted.
For another assay, the system named is OVCAR-8 ovarian. The note with it: 10 µM unless noted.
For the next assay, the system named is OVCAR-5 ovarian. The note with it: 10 µM unless noted.
A further assay deals with HS 578T breast. The note with it: 10 µM.
The subject of a further assay is T-47D breast. The note with it: 10 µM unless noted.
The next assay has as its system HCC-2998 colon. Conditions: 10 µM unless noted.

This is part of a sample that, as a whole, favours compounds with a hit. Of some 83,000 tested, about 20% had one in any assay.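 Each cell line was grown in a 96-well plate and treated with one concentration of compound for 48 hours. Values below 10 were considered active.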 A number with no mark means an inactive call. Calls of active or inactive are those of the source.

Consider `C=C(C)C1CCC2(C(=O)O)CCC3(C)C(CCC4C5(C)CCC(O)C(C)(C)C5CCC43C)C12` (centres undefined), for which the growth in the assay with SR leukemia was 9.38% (active); in the assay with RPMI-8226 leukemia, 7.96% (active); in the assay with OVCAR-4 ovarian it was -40.7% (active); in the assay with SK-OV-3 ovarian, 28%; with IGROV1 ovarian, 7.47% (active); with OVCAR-3 ovarian, -56.1% (active). Moreover, the growth with NCI/ADR-RES ovarian was -54% (active); with BT-549 breast it was -57.5% (active); with MDA-MB-435 melanoma it was 48.6%; with SW-620 colon, 19.6%; in the assay on MCF7 breast, 1.31% (active); with HCT-116 colon, -88.5% (active). Besides, in the assay on KM12 colon, the growth was -26.6% (active).
As for `COc1ccc(/C(=C\c2ccc3c(c2)OCO3)C(=O)Nc2nc3ccccc3s2)cc1`, the growth in the assay with SR leukemia is 81.7%; in the assay with OVCAR-8 ovarian, 102%; in the assay on OVCAR-5 ovarian, 93.6%; in the assay with OVCAR-4 ovarian, 101%; in the assay on SK-OV-3 ovarian it was 97.8%; with IGROV1 ovarian, 103%. For the same compound, the growth is 98.5% with OVCAR-3 ovarian; 110% in the assay with HS 578T breast; 100% with NCI/ADR-RES ovarian; 86.1% with T-47D breast; 103% in the assay on BT-549 breast; 99.1% in the assay with MDA-MB-435 melanoma. Moreover, the growth is 108% with SW-620 colon; 107% in the assay on MCF7 breast; 85.4% in the assay with HCT-116 colon; 109% in the assay with HCC-2998 colon; 101% in the assay on KM12 colon.
As for `CCOC(CN1CCN(CC(C)C(=O)c2ccccc2)CC1)c1ccccc1` (centres undefined), the growth was 99.3% in the assay on SR leukemia; 104% in the assay with OVCAR-8 ovarian; 110% in the assay on OVCAR-5 ovarian; 93.4% in the assay on OVCAR-4 ovarian; 105% in the assay with SK-OV-3 ovarian; 104% in the assay on IGROV1 ovarian. The growth was 112% with OVCAR-3 ovarian; 115% in the assay with HS 578T breast; 106% in the assay on NCI/ADR-RES ovarian; 92.8% with T-47D breast; 115% with BT-549 breast; 102% with MDA-MB-435 melanoma. Besides, the growth is 106% with SW-620 colon; 80.6% with MCF7 breast; 109% in the assay with HCT-116 colon; 115% with HCC-2998 colon; 104% with KM12 colon.
Regarding `CC(=O)N(C)c1ccc(Nc2cc(C)[nH]c3ccc4ncnc4c23)cc1`, the growth in the assay on SR leukemia is 11.1%; with RPMI-8226 leukemia it was 56.2%; in the assay on OVCAR-5 ovarian it was 63.5%; in the assay with OVCAR-4 ovarian, 77.9%; in the assay with SK-OV-3 ovarian, 74.3%; with IGROV1 ovarian, 1.11% (active). The growth in the assay on OVCAR-3 ovarian was 76.3%; in the assay with HS 578T breast it was 75.1%; with NCI/ADR-RES ovarian, 101%; with T-47D breast, 47.5%; in the assay on BT-549 breast, 61.6%; in the assay on MDA-MB-435 melanoma, 81.3%. In addition, the growth with SW-620 colon is 45.5%; with MCF7 breast, 28.3%; with HCT-116 colon it was 19.2%; in the assay on HCC-2998 colon, 26.9%.
Take `COc1cc(C)c2c(=O)c3c(oc2c1)C(=O)c1c(O)c(OC)cc(O)c1C3=O`: the growth was 15.7% with SR leukemia; -8.23% (active) in the assay with RPMI-8226 leukemia; -4.74% (active) in the assay with OVCAR-5 ovarian; 1.77% (active) with OVCAR-4 ovarian; 9.16% (active) in the assay on SK-OV-3 ovarian; 5% (active) with OVCAR-3 ovarian. For the same compound, the growth with HS 578T breast was 35%; in the assay with NCI/ADR-RES ovarian, 5.56% (active); with T-47D breast, 0.298% (active); in the assay with BT-549 breast, 11.7%; in the assay on MDA-MB-435 melanoma, 16.3%; in the assay with MCF7 breast, 7.86% (active). Besides, the values for the growth in the assay on HCT-116 colon, with HCC-2998 colon and in the assay on KM12 colon were 7.58% (active), 1.73% (active) and 14.6%, respectively.
For the compound `CCN(CC)CCC(CNc1ccnc2cc(Cl)ccc12)c1ccc(O)cc1` (centres undefined), the growth is 47.5% in the assay with SR leukemia; 51.3% with RPMI-8226 leukemia; 92.2% in the assay with OVCAR-8 ovarian; 91.4% in the assay with OVCAR-4 ovarian; 104% in the assay with SK-OV-3 ovarian; 78.1% with IGROV1 ovarian. Moreover, the growth was 98.7% with OVCAR-3 ovarian; 99.8% with NCI/ADR-RES ovarian; 114% with T-47D breast; 80.5% with BT-549 breast; 60.7% in the assay with MDA-MB-435 melanoma; 51.2% with SW-620 colon. The growth was 113% in the assay on MCF7 breast, 49.5% in the assay with HCT-116 colon and 88.9% in the assay on HCC-2998 colon.
In the case of `C=CCN(CCOC(=O)c1ccc([N+](=O)[O-])cc1)CCOC(=O)c1ccc([N+](=O)[O-])cc1`, the growth is 94.3% with RPMI-8226 leukemia; 98.7% in the assay on OVCAR-8 ovarian; 102% in the assay on OVCAR-5 ovarian; 99.5% in the assay with OVCAR-4 ovarian; 99.2% with SK-OV-3 ovarian; 88.1% in the assay with IGROV1 ovarian. The growth in the assay with OVCAR-3 ovarian was 104%; with HS 578T breast, 101%; in the assay with NCI/ADR-RES ovarian it was 96.8%; in the assay on T-47D breast, 90.5%; in the assay with BT-549 breast, 100%; with MDA-MB-435 melanoma it was 107%. Further, the growth in the assay on SW-620 colon was 100%; in the assay on MCF7 breast, 96.3%; in the assay on HCT-116 colon, 96.2%; in the assay with HCC-2998 colon it was 105%.
Regarding `CC(C)(C)CC(C)(C)NCc1cc(C(C)(C)C)cc(CNC(C)(C)CC(C)(C)C)c1O`, the growth was 1.23% (active) in the assay on SR leukemia; 86.4% in the assay on OVCAR-8 ovarian; 68.6% in the assay on OVCAR-5 ovarian; 81.3% in the assay with SK-OV-3 ovarian; 61.1% with IGROV1 ovarian; 79.2% in the assay on OVCAR-3 ovarian. Moreover, the growth is 67.6% in the assay with HS 578T breast; 14.5% in the assay on T-47D breast; 81.5% in the assay with MDA-MB-435 melanoma; 75.3% in the assay with SW-620 colon; 31.6% in the assay on MCF7 breast; 26.1% in the assay with HCT-116 colon. Further, the growth in the assay on HCC-2998 colon is 31.1%; in the assay on KM12 colon, 75%.
As to `c1ccc2c(Cc3csc4ccccc34)csc2c1`, the growth in the assay with SR leukemia was 50%; with OVCAR-8 ovarian, 101%; in the assay with OVCAR-5 ovarian, 101%; in the assay with OVCAR-4 ovarian, 88.3%; in the assay with SK-OV-3 ovarian it was 77.7%; in the assay with OVCAR-3 ovarian, 92.5%. Moreover, the growth is 104% in the assay with HS 578T breast; 78.9% in the assay with T-47D breast; 92.2% with BT-549 breast; -9.16% (active) in the assay on MDA-MB-435 melanoma; 68.4% in the assay with MCF7 breast; 78% in the assay on HCT-116 colon. The growth in the assay on HCC-2998 colon was 85.3%; in the assay with KM12 colon it was 75.8%.
With `COc1ccc(-c2n[nH]nc2-c2cc(OC)c3c(c2)OCO3)cc1`, the growth was 9.65% (active) in the assay with RPMI-8226 leukemia; 6.23% (active) in the assay on OVCAR-8 ovarian; 42.7% in the assay with OVCAR-5 ovarian; 51.7% in the assay on OVCAR-4 ovarian; -6.92% (active) with SK-OV-3 ovarian; -17.4% (active) in the assay with IGROV1 ovarian. Moreover, the growth with OVCAR-3 ovarian is -14.6% (active); in the assay with HS 578T breast it was 15%; in the assay on NCI/ADR-RES ovarian, 0.386% (active); in the assay on T-47D breast it was 53.7%; with BT-549 breast, 15.6%; in the assay on MDA-MB-435 melanoma, -74.7% (active). The growth is 22.6% with SW-620 colon; 15.9% with MCF7 breast; 5.38% (active) in the assay with HCT-116 colon; -3.69% (active) with HCC-2998 colon; 2.06% (active) in the assay with KM12 colon.
